# Arbovirus inh = antivirals against arbovirus infection; arbovirus infection cell-based antiviral screen; inhibition, % at 10 µM; 200,000 compounds, 0.37% hits; in the data active = inhibition above about 30%
# CHOP inhibitor = CHOP inhibition in unfolded protein response; CHO-K1 CHOP-promoter luciferase, tunicamycin-induced, 15-18 h; inhibition, % at 10 µM; 220,000 compounds, 3.8% hits;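 active = compounds that reduced the stress-induced luciferase reporter signal by more than about 70% of percent inhibition, limit read from the data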
# Lmaj promast = Leishmania major promastigote growth inhibition; Leishmania major promastigotes, resazurin fluorescence viability; inhibition, % at 10 µM; 200,000 compounds, 9% hits; AID 1063; in the data active = inhibition above about 50%;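 also: promastigotes grown with compound for 44 hours at 28 °C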
# WT yeast gro inh = growth inhibition of WT yeast, mitochondrial fusion screen. mitochondrial fusion phenotypic screen, WT strain. inhibition, % at 10 µM. 190,000 compounds, 2.1% hits. AID 1362; in the data active = inhibition above about 58%; tested in S. cerevisiae
# Hits are given with their value; 0 = inactive; - = not tested or not shown. Only some compounds are listed: those with a hit (about 12% of all), similar ones and a draw of the others.
SMILES,Arbovirus inh,CHOP inhibitor,Lmaj promast,WT yeast gro inh
CC(C)(C)NC(=O)c1ccc(COc2ccccc2Br)o1,0,0,78.2,0
O=S(=O)(Nc1ccc(Cl)cc1)c1ccc(N2CCOCC2)c(NC(=S)NC2CC2)c1,0,0,0,0
O=C1Nc2ccc(S(=O)(=O)N3CCCC3)c3cccc1c23,0,0,0,0
O=C1c2ccccc2C(=O)N1c1ccc(Cc2ccncc2)cc1,-,0,-,-
O=C(NCc1ccco1)C(c1ccco1)N(C(=O)Cn1nnc2ccccc21)c1ccc2c(c1)CCC2 (centres undefined),-,-,91.2,-
O=C(NC12CC3CC(CC(C3)C1)C2)C12CC3CC(C1)CC(n1cnc(Cl)n1)(C3)C2,0,0,0,0
CCN1CCN(C(=O)CCCn2c(C)c3cnn(-c4ccccc4)c(=O)c3c2C)CC1,0,0,69,0
S=C(NCc1ccco1)Nc1ccc(Cl)c(Cl)c1,0,0,0,0
Cc1cccc(NC(=S)NCc2ccc(F)cc2)c1,0,0,0,0
COc1cccc(CNCC(O)(c2ccc(Cl)cc2)c2ccc(Cl)cc2)c1,0,0,65.5,0
CCC1(C)N(O)C(C)(C)C(c2ccc(F)cc2)=[N+]1[O-] (centres undefined),0,0,0,0
COc1ccc(-c2coc3cc(OC)cc(O)c3c2=O)cc1,0,0,0,0
Cc1ccc(C2=NNC(c3ccc(Cl)cc3)=Nc3ccccc32)o1,0,0,0,0
C/C(=N\Nc1cccc2cccnc12)c1ccccc1O,0,0,0,0
CC(O)CNCCCCOc1ccc(OCc2ccccc2)cc1 (centres undefined),0,0,97,0
Cc1ccc(C)c(NC(=O)C(Sc2nc3ccc(C)cc3[nH]2)c2ccccc2)c1 (centres undefined),0,73,0,0
O=C(Nc1nc(-c2cccnc2)cs1)c1cccc([N+](=O)[O-])c1,0,88,0,0
CN(C(=O)c1ccc(OC2CCN(CCc3ccccc3)CC2)cc1)C1CCOCC1,0,0,0,0
Cc1c(C)c(C)c(C(=O)C2CCN(c3ccc([N+](=O)[O-])cn3)CC2)c(C)c1C,-,0,-,-
COC(Cc1n[nH]c(=S)n1-c1ccc(Cl)cc1)OC,0,0,0,0
O=C(CCCN1C(=O)c2cccc3cccc(c23)C1=O)N1CCN(c2ccc(F)cc2)CC1,0,0,58,0
Cc1ccc(NC(=O)C2CC(=O)N(c3ccc4c5c(cccc35)CC4)C2)cc1 (centres undefined),0,0,0,0
Cc1ccc(Cl)cc1N1CCN(C(c2ccc(C#N)cc2)c2nnnn2C2CCCC2)CC1 (centres undefined),0,0,71.0,0
Cc1ccc(NC(=O)Cn2c(-c3ccc(F)cc3)cnc2SCC(=O)Nc2c(C)cccc2C)cc1,0,81,0,0
CS(=O)(=O)c1ccc(C(=O)NCCN2C(=O)S/C(=C\c3cccnc3)C2=O)cc1[N+](=O)[O-],0,0,74,0
SMILES,Arbovirus inh,CHOP inhibitor,Lmaj promast,WT yeast gro inh
Nc1cccc2c1C(=O)N(C(=O)/C=C/c1cccc(Br)c1)C2=O,-,0,-,-
O=C(c1cnn2c(C(F)F)cc(-c3ccccc3)nc12)N1CCc2ccccc2C1,0,0,0,78
COc1cccc(-c2nc(SCC(=O)Nc3nc(-c4ccccc4)c(C)s3)[nH]c(=O)c2C#N)c1,57.6,0,0,0
CC(C)(C)SCCNC(=O)c1ccc(Cl)c([N+](=O)[O-])c1,0,0,0,81
CCN(CC)CC(=O)Nc1ccc(-c2nc3cc(NC(=O)CN(CC)CC)ccc3o2)cc1,0,0,86,0
Oc1ccc(/C=N/n2cc(-c3ccccc3)[nH]c2=S)cc1,0,0,0,0
Cc1noc(C)c1S(=O)(=O)N1CCC(C(=O)NCCC2=CCCCC2)CC1,0,0,99.8,0
Nn1c(=O)c2ccccc2n2c(SCc3ccc(C(F)(F)F)cc3)nnc12,0,0,0,0
O=C(c1ccc(Oc2ccc(C(F)(F)F)cc2[N+](=O)[O-])cc1)N1CCOCC1,0,0,55,0
COc1ccc(NC(=O)C(=O)N/N=C/c2cc(C)n(-c3cccc(Cl)c3Cl)c2C)c(OC)c1,32.2,0,0,0
CC(/C=N\N1CCN(Cc2ccc(C)cc2)CC1)=C\c1ccccc1,0,0,0,0
COc1ccc(CCNC(=O)c2ccccc2N(C)S(=O)(=O)c2ccccc2)cc1,0,0,80,0
CC1(C)Oc2ccc(NC(=O)c3ccco3)cc2O1,0,0,0,0
CCC(C)(c1nnnn1-c1c(C)cccc1C)N(N=O)c1cccc(C(F)(F)F)c1 (centres undefined),0,0,100.0,0
Cc1ccn2c(C(=O)CSc3ccccc3Cl)c(C)nc2c1,0,72.7,0,0
C/C(=N\O)C(=O)OC1CC(C)CCC1C(C)C (centres undefined),0,88,0,0
Cc1cc(NCCN2CCOCC2)n2ncc(-c3ccccc3)c2n1,0,0,0,0
Cc1ccc(C(C)C)c(OCc2nn(CC(=O)c3ccc(OC(F)F)cc3)c3[n+]2CCCCC3)c1,0,0,99.1,0
CN1CCN(C2=Cc3ccc(Cl)cc3Sc3ccc(F)cc32)CC1,0,0,95,0
CCOC(=O)N1CCN(CC(O)COc2ccccc2C(C)CC)CC1 (centres undefined),0,0,91,0
O=C(Oc1ccccc1/C=C\C(=O)c1cc2ccccc2o1)c1ccccc1,0,0,92,0
COc1ccc(C2=CC(c3ccco3)n3ncnc3N2)cc1 (centres undefined),0,0,0,0
COc1ccc2c(=O)c3c(=O)n(Cc4ccco4)c(-c4cc(OC)c(OC)c(OC)c4)nc3oc2c1,0,0,67,0
CCCCn1c(SCc2ccc(Cl)cc2)nc2c1c(=O)[nH]c(=O)n2C,0,82,0,0
O=C(CSc1ccccc1)Nc1ccc(C(=O)Nc2ccc(O)cc2)cc1,0,0,0,0
SMILES,Arbovirus inh,CHOP inhibitor,Lmaj promast,WT yeast gro inh
S=C(NCc1ccco1)Nc1ccc(Oc2ccccc2)cc1,0,0,0,67
Cn1c(-c2cccc(Br)c2)cnc1NCc1cccnc1,0,0,97,0
CCC(=O)NC(c1ccco1)c1cc(Cl)c2cccnc2c1O (centres undefined),0,0,0,0
COc1ccc(C(=O)NCC(=O)NCC(=O)OCC(=O)C(C)(C)C)cc1,0,0,0,0
CC(C(=O)c1ccc(Br)cc1)[n+]1cccc(NC(=O)c2ccccc2)c1 (centres undefined),0,0,56,0
CCC(=O)NC(c1ccccc1OC)c1ccc2cccnc2c1O (centres undefined),0,0,100,0
CC(C)CN(C(=O)CN1CCN(c2ccc([N+](=O)[O-])cc2)CC1)c1c(N)n(CC(C)C)c(=O)[nH]c1=O,0,0,0,0
COc1ccc(Nc2nc(N3CCCC3)nc3ccccc23)c(OC)c1,0,-,100,0
Cc1ccc2[nH]c(=O)c(CN(Cc3ccccc3)C(=S)NCCCN(C)C)cc2c1,0,0,0,0
O=C1c2ccccc2NC(c2ccco2)N1O (centres undefined),0,0,0,0
Cc1cc(NC(=O)CSc2nc3ccccc3c(=O)n2Cc2ccc(F)cc2)no1,0,77.7,0,0
COCCOC(=O)c1c(N)n(CCCN2CCOCC2)c2nc3ccccc3nc12,-,0,-,-
COc1cccc(CNC23CC4CC(CC(C4)C2)C3)c1OCc1ccccc1,0,0,92,0
CCN(CC)c1ccc(C(=O)N/N=C(\C)c2ccc(OC)c(OC)c2)cc1,0,0,0,0
O=C(Nc1ccccc1N1CCCCC1)c1cccs1,0,86,0,0
CCNC(=S)N1CCN(S(=O)(=O)c2cccc(C(F)(F)F)c2)CC1,0,0,0,0
N#CC1=C(SCC(=O)NC23CC4CC(CC(C4)C2)C3)NC(=O)C(C#N)C12CCCCC2 (centres undefined),0,85,0,0
O=S(Cc1ccc(Br)cc1)Cc1nnc(SCc2ccc(Cl)cc2)n1-c1ccccc1 (centres undefined),0,85,0,0
Cc1ccnc(-n2c(C)cc(/C=N/NC(=O)COc3cccc4cccnc34)c2C)c1,-,0,-,-
CC(=O)Nc1ccc(S(=O)(=O)N(CCCN2CCOCC2)Cc2cccs2)cc1,0,0,0,0

# High-throughput results from PubChem.
